# From PubChem
# This is a sample that favours compounds with a hit; in the whole collection about 9.2% have one here.
# ELG1 DNA repair – qHTS screen for small molecules that inhibit ELG1-dependent DNA repair in human embryonic kidney (HEK293T) cells expressing luciferase-tagged ELG1; AID 504467, 2011; HEK293T ELG1-luciferase reporter, luminescence, 16 h; DNA damage induced by 5-fluorouridine; Potency, µM (series often up to 46.1 µM), usual class: inhibitors; 330,000 compounds, 2.3% hits; further: nearly all actives have a fitted effect of over 55% in size
#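 5-Fluorouridine DNA damage + compound/DMSO, 2,000 cells/well, 16 h, 37 °C/5% CO2. ONE-Glo, 30 min RT, luminescence. Readout = decrease in reporter signal.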
# NPC1 prom act – qHTS Assay for NPC1 Promoter Activators; Huh7 NPC1 promoter luciferase reporter, 24 h; Potency, µM (highest dose often 9.22 µM), hits mostly activators; 320,000 compounds, 2.4% hits; AID 485313, 2010; further: nearly all actives have a fitted effect of over 60% in size
#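 Huh7 reporter cells (NPC1 promoter driving luciferase) are dosed with compound for 24 h at 37 °C, 5% CO2; luciferase detection reagent is then added and luminescence measured after 10 min at ambient temperature.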
# SMN2 splice up – qHTS Assay for Enhancers of SMN2 Splice Variant Expression; Potency, µM (highest dose often 46.1 µM), hits mostly activators; HEK293 SMN2-luciferase splicing reporter, luminescence, 30-36 h; 210,000 compounds, 2.8% hits; further: nearly all actives have a fitted effect of over 55% in size
#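 HEK293 cells carry an SMN2 […]–luciferase reporter in which exon 7 inclusion puts luciferase in frame. Cells were plated 10-12 h before compound addition, then incubated 30-36 h at 37C. ONE-Glo luminescence was read; sodium butyrate at 4.5 mM final served as control.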
# ELG1 genotoxic – qHTS screen for small molecules that induce genotoxicity in human embryonic kidney (HEK293T) cells expressing luciferase-tagged ELG1. HEK293T ELG1-luciferase reporter, luminescence, 16 h. Potency, µM (top dose mostly 46 µM), usual class: activators. 330,000 compounds, 1.3% hits. AID 504466, 2011; further: nearly all actives have a fitted effect of over 60% in size
#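 Cells (2,000/well) expressing the ELG1-luciferase fusion are dosed by pin tool and kept 16 hr at 37 °C, 5% CO2. Signal comes from ONE-Glo luciferase reagent after 30 min at room temperature.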
# FLuc counter – qHTS profiling assay for firefly luciferase inhibitor/activator using purifed enzyme and Km concentrations of substrates (counterscreen for miR-21 project) | purified FLuc, Km substrates, luminescence inhibition | Luciferin 4-monooxygenase (Photinus pyralis), P08659 | Potency, µM (titrated, usually from 57.5 µM), hits mostly inhibitors | AID 588342, 2011 | 360,000 compounds, 6.9% hits; further: nearly all actives have a fitted effect of over 55% in size
# Target sequence (P08659 whole entry, looked up): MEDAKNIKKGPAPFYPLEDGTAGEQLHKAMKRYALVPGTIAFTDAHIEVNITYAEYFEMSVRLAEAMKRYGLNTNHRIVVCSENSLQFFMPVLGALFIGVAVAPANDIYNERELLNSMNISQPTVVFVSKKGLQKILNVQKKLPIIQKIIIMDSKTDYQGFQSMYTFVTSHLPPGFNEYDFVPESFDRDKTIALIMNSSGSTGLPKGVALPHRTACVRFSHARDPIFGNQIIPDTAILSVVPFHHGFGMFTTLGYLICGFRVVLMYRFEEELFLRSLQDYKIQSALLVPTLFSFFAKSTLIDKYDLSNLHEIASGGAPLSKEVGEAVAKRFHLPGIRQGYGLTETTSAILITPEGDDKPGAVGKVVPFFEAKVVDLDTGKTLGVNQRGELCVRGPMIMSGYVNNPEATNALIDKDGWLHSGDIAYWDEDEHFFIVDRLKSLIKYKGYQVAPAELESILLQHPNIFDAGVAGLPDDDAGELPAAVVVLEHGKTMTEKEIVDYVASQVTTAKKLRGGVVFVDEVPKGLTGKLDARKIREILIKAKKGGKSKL
#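 Purified P. pyralis luciferase (10nM final) with 10uM D-luciferin and 10uM ATP (Km levels) in 50mM Tris acetate pH 7.5, 10mM Mg acetate, 0.01% Tween-20, 0.05% BSA; qHTS 6-point titration, ~60 µM downward; luminescence read.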
# Rab9 prom act – qHTS Assay for Rab9 Promoter Activators | Potency, µM (highest dose often 9.22 µM), most hits filed as activators | Huh7 Rab9 promoter-luciferase reporter, luminescence, 24 h | 320,000 compounds, 2.8% hits | AID 485297, 2010; further: nearly all actives have a fitted effect of over 60% in size
#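 Huh7 cells stably carrying Rab9 promoter–luciferase reporter, plated 1500 cells/well, compound added after 2 h and incubated 24 h at 37 °C; luciferase luminescence then read after 10 min with detection reagent.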
# A number is an active result; - = inactive; ? = inconclusive; . = no result shown; [ ] = dose if it differs, or a comment. The call rests on the fitted dose curve; in most records, active means well fitted curve in the direction sought with a large enough effect; inconclusive means small, poorly fitted or top-dose-only effect, or another doubt; inactive means no such curve, though single readings can be large; an effect the other way counts as inactive or inconclusive.
SMILES,ELG1 DNA repair,NPC1 prom act,SMN2 splice up,ELG1 genotoxic,FLuc counter,Rab9 prom act
CCOC(=O)O[C@]1(C(=O)COC(=O)CC)CC[C@@H]2[C@@H]3CCC4=CC(=O)C=C[C@@]4(C)[C@H]3[C@H](O)C[C@]21C,.,.,-,.,.,.
O=C(CN1C(=O)S/C(=C\c2ccccc2)C1=O)Nc1cc([N+](=O)[O-])ccc1O,-,-,.,-,13µM,-
COc1ccc(/C=N/Nc2nc(N)cc(Cl)n2)cc1OC,-,-,-,-,17µM,-
Clc1ccc(-c2csc(=Nc3cccnc3)n2CCCn2ccnc2)cc1Cl,8.2µM,-,-,-,-,-
Cc1cc(C)n2nc(SC(C)C(=O)N(C)C3CCCCC3)nc2n1 (stereo not given),-,.,.,-,.,.
Cc1ccc(-n2ncc3c2ncn2c(C)nnc32)cc1C,?,2.5µM,?,?,5.4µM,2µM
CC#C[C@]1(O)CC[C@H]2C3CCC4=CC(=O)CCC4=C3[C@@H](c3ccc(N(C)C)cc3)C[C@@]21C (stereo not given in full),.,.,-,.,.,.
COC(=O)c1ccc(NC(=O)c2nc(S(=O)(=O)Cc3cccc(C)c3)ncc2Cl)cc1,16.4µM,-,.,-,-,-
O=C(NCCCl)c1ccc(OCc2ccccc2)cc1Cl,?,?,12.6µM,-,?,1.58µM
COC(=O)c1ccc(CN(c2ccc(C)cc2)S(=O)(=O)c2ccc3c(c2)OCCO3)o1,20.6µM,-,-,-,-,-
O=C(OCC(=O)c1ccccc1Br)c1ccncc1,-,-,-,-,11µM,-
CCCNC(=O)c1ccc(N2CCC3(CC2)CC(c2ccccc2)=NO3)c(NC(=O)c2ccco2)c1,5.8µM,-,.,-,-,-
C[C@]12c3[nH]c4ccccc4c3CCN1C(=O)C(CC(=O)NCCC1=CCCCC1)C[C@@H]2C(=O)N1CCCCC1 (stereo not given in full),-,.,.,-,.,.
Oc1c(Cl)cc(CN2CCOCC2)c2cccnc12,?,-,.,-,.,-
CC(=O)Nc1ccc(S(=O)(=O)N2CCC(C(=O)NCc3ccncc3)CC2)cc1,-,-,.,-,-,-
COc1ccc(Cl)cc1NC(=O)c1cc2ccccn2n1,.,.,.,.,-,.
CN(C(=S)Oc1ccc(C(=O)Nc2ccccc2)cc1)c1ccccc1,18µM,-,-,-,-,-
Cc1ccc(NC(=O)n2ncc3c(C)cccc32)cc1F,?,?,.,?,1.51µM,0.794µM
CC(=O)c1sc(Nc2nc(C)cc(C)n2)nc1C,-,-,-,-,-,-[1.84 µM]
Cc1occc1C(=O)Nc1nnc(C(F)(F)F)s1,-,-,-,-,-,-
CC(C)CN1CC[C@@]2(CCCN(C(=O)c3cccc(F)c3)C2)C1,.,.,-,.,.,.
COc1ccc(-c2[nH]c3ccccc3c2SCCNC(=O)c2ccccc2)cc1,16µM,-,-,-,-,-
COc1cc(/C=N/NC(=O)c2cccc(N3CCCC3=O)c2)ccc1O,-,-,.,-,?,-
Cn1c2ccccc2c(=O)c2ccc(F)cc21,-,-,.,-,-,-
COc1ccc2cc3cc(C(=O)NCc4ccco4)oc3nc2c1,-,-,-,-,?,-
Cc1ccc(-n2nnc3c(SCC(=O)NCC4CCCO4)ncnc32)cc1 (stereo not given),?,-,-,-,5.4µM,-
CN(C)c1nc(N)nc(CSc2nc3cc(Cl)ccc3o2)n1,?,?,-,7.3µM,?,?
COc1cccc(-c2nnc(NC(=O)c3cccs3)s2)c1,?,?,18µM,?,2.4µM,?
CCN(C(=O)c1nn(-c2ccc(OC)c(Cl)c2)c(=O)c2c1c1ccccc1n2C)c1cc(OC)ccc1OC,.,.,-,.,-,.
COc1ccc(C(=O)Nc2ccc(C3(C#N)CCCC3)cc2)cc1,-,-,-,-,4.8µM,-
